Source: PubChem BioAssay AID1159580 (chemical genetic matrix, 2015)
Among all 5,500 compounds or so, about 2,000 (36%) were called active. About 18% were inconclusive and are not listed. Rule as the data show it: active = normalized growth mostly below about 0.91 (no sharp cut-off); inconclusive = no clear call, values can overlap the other calls; inactive = mostly above about 0.92. Some of the results follow.

Assay: chemical genetic growth profiling, strain panel (AID 1159580);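 also: tested at 20 µM; growth read once vehicle control cultures reached saturation at 30 °C; 1 = growth at the plate median or of vehicle wells; lower values mean less growth of the strain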
Details: growth OD

Measured: normalized growth

O=c1cccc2n1CC1CC2CN2CCCC[C@@H]12 (stereo not given in full)
inactive: S. cerevisiae deletion strains, locus YJR043C, strain POL32, stronger effect = lower value 0.982 | S. cerevisiae deletion strains, locus YJR066W, strain TOR1, stronger effect = lower value 0.98 | S. cerevisiae deletion strains, locus YJR075W, strain HOC1, stronger effect = lower value 0.986 | S. cerevisiae deletion strains, locus YKL009W, strain mrt4, stronger effect = lower value 0.977 | S. cerevisiae deletion strains, locus YKL068W, stronger effect = lower value 0.983 | S. cerevisiae deletion strains, locus YKL085W, strain MDH1 (second series), stronger effect = lower value 0.986 | S. cerevisiae deletion strains, locus YKL085W, strain MDH1, stronger effect = lower value 0.986 | S. cerevisiae deletion strains, locus YKL160W, strain elf1, stronger effect = lower value 0.996 | S. cerevisiae deletion strains, locus YKR001C, strain vps1, stronger effect = lower value 1 | S. cerevisiae deletion strains, locus YKR026C, strain gcn3, stronger effect = lower value 0.965 | S. cerevisiae deletion strains, locus YKR091W, strain srl3, stronger effect = lower value 0.978 | S. cerevisiae deletion strains, locus YLL001W, strain dnm1, stronger effect = lower value 0.987 | S. cerevisiae deletion strains, locus YLL026W, stronger effect = lower value 0.976 | S. cerevisiae deletion strains, locus YLL041C, strain sdh2, stronger effect = lower value 0.98 | S. cerevisiae deletion strains, locus YLR027C, strain aat2, stronger effect = lower value 0.984 | S. cerevisiae deletion strains, locus YLR039C, strain RIC1, stronger effect = lower value 1 | S. cerevisiae deletion strains, locus YLR058C, strain SHM2, stronger effect = lower value 0.978 | S. cerevisiae deletion strains, locus YLR102C, strain apc9, stronger effect = lower value 0.982 | S. cerevisiae deletion strains, locus YLR113W, strain HOG1, stronger effect = lower value 0.985 | S. cerevisiae deletion strains, locus YLR221C, strain rsa3, stronger effect = lower value 1 | S. cerevisiae deletion strains, locus YLR258W, strain gsy2, stronger effect = lower value 0.978 | S. cerevisiae deletion strains, locus YLR262C, strain YPT6 (second series), stronger effect = lower value 1.01 | S. cerevisiae deletion strains, locus YLR262C, strain YPT6, stronger effect = lower value 0.955 | S. cerevisiae deletion strains, locus YLR268W, strain sec22, stronger effect = lower value 1.03 | S. cerevisiae deletion strains, locus YLR320W, strain mms22, stronger effect = lower value 0.974 | S. cerevisiae deletion strains, locus YLR330W, strain CHS5, stronger effect = lower value 0.997 | S. cerevisiae deletion strains, locus YLR342W, strain FKS1 (second series), stronger effect = lower value 1.01 | S. cerevisiae deletion strains, locus YLR342W, strain FKS1, stronger effect = lower value 0.975 | S. cerevisiae deletion strains, locus YLR357W, strain rsc2, stronger effect = lower value 0.943 | S. cerevisiae deletion strains, locus YLR370C, strain arc18, stronger effect = lower value 0.989 | S. cerevisiae deletion strains, locus YLR371W, strain rom2, stronger effect = lower value 0.977 | S. cerevisiae deletion strains, locus YLR384C, strain iki3, stronger effect = lower value 0.976 | S. cerevisiae deletion strains, locus YLR418C, strain cdc73, stronger effect = lower value 0.957 | S. cerevisiae deletion strains, locus YML016C, strain PPZ1, stronger effect = lower value 0.991 | S. cerevisiae deletion strains, locus YML032C, strain rad52, stronger effect = lower value 0.987 | S. cerevisiae deletion strains, locus YML120C, strain ndi1, stronger effect = lower value 1.02 | S. cerevisiae deletion strains, locus YML124C, strain tub3, stronger effect = lower value 0.978 | S. cerevisiae deletion strains, locus YMR058W, strain fet3, stronger effect = lower value 0.987 | S. cerevisiae deletion strains, locus YMR078C, strain ctf18, stronger effect = lower value 0.98 | S. cerevisiae deletion strains, locus YMR125W, strain sto1, stronger effect = lower value 0.944 | S. cerevisiae deletion strains, locus YMR129W, stronger effect = lower value 0.987 | S. cerevisiae deletion strains, locus YMR205C, strain PFK2, stronger effect = lower value 0.928 | S. cerevisiae deletion strains, locus YMR223W, strain ubp8, stronger effect = lower value 0.958 | S. cerevisiae deletion strains, locus YMR231W, strain pep5, stronger effect = lower value 0.98 | S. cerevisiae deletion strains, locus YMR263W, strain SAP30, stronger effect = lower value 0.981 | S. cerevisiae deletion strains, locus YMR307W, strain GAS1, stronger effect = lower value 1.04 | S. cerevisiae deletion strains, locus YNL067W, strain RPL9B, stronger effect = lower value 0.989 | S. cerevisiae deletion strains, locus YNL071W, strain lat1, stronger effect = lower value 0.994 | S. cerevisiae deletion strains, locus YNL153C, strain GIM3, stronger effect = lower value 0.993 | S. cerevisiae deletion strains, locus YNL183C, strain NPR1, stronger effect = lower value 0.993 | S. cerevisiae deletion strains, locus YNL209W, strain ssb2, stronger effect = lower value 0.984 | S. cerevisiae deletion strains, locus YNL233W, strain BNI4, stronger effect = lower value 1 | S. cerevisiae deletion strains, locus YNL248C, strain rpa49, stronger effect = lower value 1.01 | S. cerevisiae deletion strains, locus YNL250W, strain rad50, stronger effect = lower value 0.967 | S. cerevisiae deletion strains, locus YNL271C, strain bni1, stronger effect = lower value 0.996 | S. cerevisiae deletion strains, locus YNL298W, strain CLA4, stronger effect = lower value 0.986 | S. cerevisiae deletion strains, locus YNL307C, strain MCK1, stronger effect = lower value 0.981 | S. cerevisiae deletion strains, locus YNL322C, strain KRE1 (second series), stronger effect = lower value 0.976 | S. cerevisiae deletion strains, locus YNR049C, strain mso1, stronger effect = lower value 0.974 | S. cerevisiae deletion strains, locus YNR052C, strain pop2, stronger effect = lower value 0.979 | S. cerevisiae deletion strains, locus YOL006C, strain TOP1, stronger effect = lower value 1.04 | S. cerevisiae deletion strains, locus YOL012C, strain htz1 0.724 | S. cerevisiae deletion strains, locus YOL147C, strain pex11, stronger effect = lower value 0.98 | S. cerevisiae deletion strains, locus YOR001W, strain rrp6, stronger effect = lower value 0.993 | S. cerevisiae deletion strains, locus YOR061W, strain CKA2, stronger effect = lower value 0.962 | S. cerevisiae deletion strains, locus YOR069W, strain VPS5, stronger effect = lower value 0.999 | S. cerevisiae deletion strains, locus YOR070C, strain gyp1, stronger effect = lower value 0.99 | S. cerevisiae deletion strains, locus YOR080W, strain dia2, stronger effect = lower value 0.971 | S. cerevisiae deletion strains, locus YOR083W, strain WHI5, stronger effect = lower value 1.02 | S. cerevisiae deletion strains, locus YOR106W, strain vam3, stronger effect = lower value 0.985 | S. cerevisiae deletion strains, locus YOR136W, strain idh2, stronger effect = lower value 0.973 | S. cerevisiae deletion strains, locus YOR144C, strain elg1, stronger effect = lower value 0.976 | S. cerevisiae deletion strains, locus YOR184W, strain ser1, stronger effect = lower value 0.973 | S. cerevisiae deletion strains, locus YOR231W, strain MKK1, stronger effect = lower value 1.03 | S. cerevisiae deletion strains, locus YOR265W, strain rbl2, stronger effect = lower value 0.968 | S. cerevisiae deletion strains, locus YOR270C, strain vph1, stronger effect = lower value 0.987 | S. cerevisiae deletion strains, locus YOR290C, strain snf2, stronger effect = lower value 0.951 | S. cerevisiae deletion strains, locus YOR316C, strain cot1, stronger effect = lower value 0.976 | S. cerevisiae deletion strains, locus YPL051W, strain arl3, stronger effect = lower value 1 | S. cerevisiae deletion strains, locus YPL078C, strain atp4, stronger effect = lower value 0.999 | S. cerevisiae deletion strains, locus YPL106C, strain sse1, stronger effect = lower value 0.927 | S. cerevisiae deletion strains, locus YPL240C, strain hsp82, stronger effect = lower value 0.994 | S. cerevisiae deletion strains, locus YPL241C, strain CIN2, stronger effect = lower value 0.994 | S. cerevisiae deletion strains, locus YPL256C, strain CLN2, stronger effect = lower value 1.01 | S. cerevisiae deletion strains, locus YPR119W, strain clb2, stronger effect = lower value 0.976 | S. cerevisiae deletion strains, locus YPR141C, strain kar3, stronger effect = lower value 0.97 | S. cerevisiae deletion strains, locus YPR163C, strain tif3, stronger effect = lower value 0.973 | S. cerevisiae deletion strains, locus YPR167C, strain met16, stronger effect = lower value 0.973 | S. cerevisiae deletion strains, strain wtn01, stronger effect = lower value 1.04 | S. cerevisiae strains, strain wild type, stronger effect = lower value 1
